Reference: PubChem BioAssay

Columns and labels:
[1] = molecular target: Tumor necrosis factor receptor superfamily member 10B (Homo sapiens) (UniProt O14763); test: caspase-8 TRAIL sensitization, hit retest, confirmation, cell-based, NB7+caspase-8, with/without TRAIL, luminescence panel (AID 651596); conditions: NB7 neuroblastoma + caspase-8, TRAIL sensitization, luminescence viability, with TRAIL, mean of runs, at 10 µM, stronger effect = higher value
[2] = as above; conditions: NB7 neuroblastoma + caspase-8, without TRAIL, luminescence viability, without TRAIL, mean of runs, at 10 µM

Tumor necrosis factor receptor superfamily member 10B (Homo sapiens), sequence (O14763 whole entry, looked up): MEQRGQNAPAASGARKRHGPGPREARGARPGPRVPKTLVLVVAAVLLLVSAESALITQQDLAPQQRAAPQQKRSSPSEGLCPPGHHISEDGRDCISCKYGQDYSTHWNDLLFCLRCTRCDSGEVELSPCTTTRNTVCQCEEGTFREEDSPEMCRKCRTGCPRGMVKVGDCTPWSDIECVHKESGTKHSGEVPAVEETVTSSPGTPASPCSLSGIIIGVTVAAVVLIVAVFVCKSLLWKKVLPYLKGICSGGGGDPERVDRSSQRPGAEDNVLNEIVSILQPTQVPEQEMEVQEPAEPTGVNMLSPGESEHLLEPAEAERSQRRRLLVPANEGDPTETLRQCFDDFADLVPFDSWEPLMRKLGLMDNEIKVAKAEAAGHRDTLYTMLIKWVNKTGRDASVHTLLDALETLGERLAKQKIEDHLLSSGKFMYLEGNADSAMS

Structure (SMILES) | activity [1] | activity [2]
Cn1cnc(Sc2ncnc3nc[nH]c23)c1[N+](=O)[O-] | 62.5% | 72.5%
Cc1ccccc1C(=O)O/N=C(\N)Cc1cccs1 | 98% | 96.6%
Cc1cccc(/C(N)=N/OC(=O)c2cccc3ccccc23)c1 | 89.5% | 71%
CCOC(=O)c1cnc2c(Cl)c(Cl)ccc2c1N1CCN(C)CC1 | 39.3% | 43%
Cc1ccc(-c2cc3nc4c(c(=O)n3[nH]2)CCCC4)cc1 | 55.2% | 54.7%
Cc1c(P(=S)(c2ccccc2)c2ccccc2)[n+]2ccccc2n1C/C=C/c1ccccc1 | 83.3% | 56.9%
Cn1c(=N)n(CC(=O)c2ccccc2)c2ccccc21 | 70.7% | 74.4%
COc1ccc(C(=O)Nc2ccccc2C(=O)N/N=C/c2ccco2)cc1 | 87.6% | 59.1%
O=C(COc1ccc(Cl)cc1Cl)Nc1ccccc1F | 54.9% | 40.5%
Nc1c(-c2cccs2)cnc2c(-c3ccc(F)cc3)cnn12 | 57.5% | 48.8%
CC1CCc2c(sc(/N=C/c3ccco3)c2C(N)=O)C1 (stereo unspecified) | 54.1% | 56.5%
CCc1ccc(C(=O)Nc2cc(C)ccc2F)s1 | -9.2% | 27.4%
C=C(C)[C@@H]1C2=CC(C(=O)OC)=C(C[C@H](C(=C)C)[C@H]3O[C@H]3C3=C[C@H]1OC3=O)O2 | 72.2% | 96%
CCCCCCc1cc2cc(C(=O)Nc3ccccc3)c(=O)oc2cc1O | 72.8% | 65.2%
CCN(CC)CCn1c2c(c(SCC(=O)Nc3nc4ccc(C)cc4s3)nc1=O)CCC2 | 28% | 21.6%
CN(C)CCCn1cnc2c(c1=N)C(c1ccccc1)c1ccc3ccccc3c1O2 (stereo unspecified) | 88.5% | 93.6%
Nc1nc(=S)c2ncn(C3OC(CO)C(O)C3O)c2[nH]1 (stereo unspecified) | 9.65% | 6.78%
CCOc1ccc(C(=O)Nc2ccc3[nH]ncc3c2)cc1 | 82.6% | 82.7%
C/C(=N\NC(=O)COc1ccc(C(C)(C)C)cc1)c1ccc(-n2ccnc2)cc1 | 63.5% | 49.1%
CN(C(=O)c1ccccc1)c1nc2ccccc2s1 | 84.3% | 72.3%
Cc1ccc(C)c(C(=O)O/N=C(\N)c2ccc(Br)cc2)c1 | 80.1% | 78.7%
Cc1ccccc1C(=O)Nc1nnc(SCC(=O)NC2CC2)s1 | 48.7% | 45.2%
CCOC(=O)c1sc(NC(=O)c2ccc(OC(C)=O)cc2)nc1C | 61.3% | 57.9%
Cc1cc(NC(=O)c2cc3n(n2)C(C(F)(F)F)CC(c2ccco2)N3)no1 (stereo unspecified) | -11.1% | -14.8%

Structure (SMILES) | activity [1] | activity [2]
C[C@H](NC(=O)c1ncn2c1c(=O)[nH]c1ccc(Br)cc12)c1ccccc1 | 27.2% | 7.95%
O=C(Nc1ccc(O)cc1)c1ccc2c(c1)C(=O)N(Cc1ccccc1)C2=O | 60.9% | 19.7%
O=C(Nc1ccc2c(c1)nc1n2CCSC1)c1ccccc1 | 69.8% | 60%
COC(=O)c1nc(NC(=S)NC(=O)c2cccs2)sc1C | 53.8% | 37.9%
CC(C)(C)c1ccc(C(=O)Nc2cnccn2)cc1 | 78.5% | 82.2%
COc1ccc(C)c2sc(N(CCCN(C)C)C(=O)c3ccc(S(=O)(=O)N4CCc5ccccc5C4)cc3)nc12 | 95.1% | 99.4%
CN(C)CCCN(C(=O)/C=C/c1cccs1)c1nc2c(F)cccc2s1 | 56.7% | 93%
Nc1nc(=S)c2ncn([C@@H]3O[C@H](CO)[C@@H](O)[C@H]3O)c2[nH]1 | 70.6% | 73.5%
Cc1cc(C)cc(N2C(N)=NC(N)=NC2c2cccc(Cl)c2)c1 (stereo unspecified) | 57.8% | 74.3%
O=C(CSc1nnc(NC(=O)c2ccc3c(c2)OCO3)s1)NCc1ccco1 | 85.4% | 83.7%
COc1ccc(C(=O)Nc2nnc(SCC(=O)NCc3ccco3)s2)c(OC)c1 | 65.7% | 61.2%
CCOC(=O)c1ccc(NC(=O)c2nc[nH]c2C(=O)NCCNC(=O)c2[nH]cnc2C(=O)Nc2ccc(C(=O)OCC)cc2)cc1 | 99.4% | 99.5%
Cc1cccc(NS(=O)(=O)c2ccc3c(c2)Cc2cc(S(=O)(=O)Nc4cccc(C)c4C)ccc2-3)c1C | 72.1% | 77.5%
CNC[C@H](CC1CCCCC1)NC[C@H](Cc1ccccc1)NCCC12CC3CC(CC(C3)C1)C2 | 98.5% | 99.4%
O=C(NC(=S)Nc1ccc(Cl)cn1)c1cccs1 | 79.4% | 76.3%
COCCCNc1ccn2nc(-c3ccccc3)cc2n1 | 50.1% | 35.5%
C[C@@H](CO)NC(=O)c1ccc2c3n(nc2c1)-c1ccccc1CO3 | 91.5% | 91.8%
Cc1ccc(CNc2nc3ccccc3n2C)cc1 | 59.8% | 53.8%
O=C(/C=C/c1ccc2c(c1)OCO2)Nc1cccnc1 | 71.1% | 76.2%
COc1ccc(C(=O)O/N=C(\N)c2ccccn2)c(OC)c1 | 75.5% | 83.2%
O=C(CCl)N=c1sccn1Cc1ccc(Cl)cc1Cl | 99.3% | 99.2%
Cc1nc(N)nc(N)c1CCCc1ccc(Cl)c(Cl)c1 | 69.6% | 74.8%
COc1ccc(C=C2OC(=O)C(C(C)=O)=C2O)cc1 | 90.4% | 89%
COc1ccccc1-c1cc2nc(-c3ccccc3)cc(N3CCN(C(=O)c4ccco4)CC3)n2n1 | 81.9% | 66%

Structure (SMILES) | activity [1] | activity [2]
C=CCOc1ccc(/C=C/C(C)=N\O)cc1 | 57.2% | 71.7%
COc1ccccc1C(CNc1ccc(S(=O)(=O)N2CCCC2)cc1[N+](=O)[O-])N(C)C (stereo unspecified) | 52.1% | 55.8%
CCOc1ncccc1C(=O)OCC(=O)Nc1ccc(-c2nc3ccc(C)cc3s2)cc1 | 60.9% | 67%
Fc1cccc(CSc2nc3ccncc3[nH]2)c1 | 55.2% | 54.4%
CC(C)C(=O)N1CCN(c2ccc(NC(=O)c3ccc([N+](=O)[O-])o3)cc2Cl)CC1 | 75.4% | 97.5%
O=C(Nc1cc(S(=O)(=O)N2CCOCC2)ccc1N1CCOCC1)c1ccc([N+](=O)[O-])s1 | 39.1% | 41.4%
Cc1ccc2cc(NC(=O)c3ccccc3)ccc2n1 | 55% | 43.6%
C=CCn1c(C)cc(C(=O)COC(=O)c2n[nH]c(=O)c3ccccc23)c1C | 74.4% | 57.4%
Cc1[nH]cnc1C(=O)N/N=C/c1c(Cl)cccc1Cl | 58.7% | 57.6%
Cc1nc2cc(NC(=O)c3ccc(Br)s3)ccc2s1 | 71.4% | 63.1%
Cc1ccc(C(=O)Nc2ccc3nccnc3c2)cc1 | 77.5% | 74.8%
COc1ccc(C(=O)c2no[n+]([O-])c2C(=O)c2ccc(OC)cc2)cc1 | 98.3% | 99%
CCc1ccc(Nc2n[n+](-c3ccccc3)c(-c3ccc(N(CC)CC)cc3)s2)cc1 | 45.2% | 41.2%
O=c1cc(-c2c(F)c(F)c(F)c(F)c2F)oc2ccccc12 | 98.1% | 92.1%
CC1CCC(C(C)C)C(OC(=O)Cn2c(-c3ccccc3)[n+](C)c3ccccc32)C1 (stereo unspecified) | 70.2% | 61.2%
COc1ccc(C(=O)/C=C/Nc2cc(C)ccn2)cc1 | 66.9% | 52.5%
Cc1csc(NC(=S)NC(=O)c2ccccc2)n1 | 67.7% | 53.1%
O=C(c1cc(-c2ccc(Cl)cc2Cl)on1)N1CCOCC1 | 53.3% | 60.3%
COc1ccc(C(C(=O)NC2CCCCC2)N(C(=O)CCl)c2ccc(Cl)cc2)cc1 (stereo unspecified) | 98.4% | 98.9%
CCCc1ccc(C(=O)NC(=O)c2ccccc2O)cc1 | 78.6% | 75.5%
CCN(CC)S(=O)(=O)c1cc(C(=O)OCC(=O)Nc2ccc(-c3nc4ccc(C)cc4s3)cc2)ccc1F | 73.7% | 74.2%
O=[N+]([O-])c1cc(S(=O)(=O)C(F)(F)F)ccc1Sc1nc2ccccc2[nH]1 | 33.1% | 94.2%
CC(=O)c1ccccc1OCC(O)CN1CCN(CCN2C(=O)c3cccc4cccc(c34)C2=O)CC1 (stereo unspecified) | 45.6% | 16.4%
COc1cccc(C(=O)Nc2ccc(NC(=O)C(C)(C)C)cn2)c1 | 79.7% | 83%

Structure (SMILES) | activity [1] | activity [2]
COc1ccccc1-c1nc(-c2ccccn2)no1 | 76.7% | 72.7%
Cc1nn(-c2ccccc2)c(Cl)c1/C=N/NC(=O)c1[nH]ncc1Br | 83.7% | 71.9%
CCCCN=C1NN=C(c2ccc3c(c2)OCCO3)CS1 | 47.9% | 31.8%
COc1ccc(Oc2c(Cl)cnn(-c3ccc(Cl)c(Cl)c3)c2=O)cc1 | 98.5% | 99.1%
Cn1c(-c2ccccc2F)cc2onc(-c3ccccc3)c2c1=O | 63% | 65.1%
CCCCCCCC(=O)Nc1ccc(C(=O)N/N=C/c2cccc([N+](=O)[O-])c2)cc1 | 69.3% | 75.9%
COCC(C)n1c(C)cc(C(=O)COC(=O)c2n[nH]c3ccccc23)c1C (stereo unspecified) | 58.5% | 51.9%
Cc1ccc(CSc2nc3ncccc3[nH]2)cc1 | 71% | 68.2%
COC(=O)c1ccc2nc(-c3cccc(N)c3)cn2c1 | 74.5% | 67.8%
CCOC(=O)c1nn(-c2ccc3c(c2)OCCO3)cc1O | 60% | 57%
Cc1ccc(Cl)cc1N1CCN(C(=O)c2noc(C)c2[N+](=O)[O-])CC1 | 99.3% | 97.1%
O=C(N/N=C/c1ccc([N+](=O)[O-])o1)c1cc(-c2ccc(-c3ccccc3)cc2)nc2ccccc12 | 85.8% | 89.3%
O=C(/C=C/c1ccccc1Cl)Nc1cccc(O)c1 | 61.3% | 42.2%
O=C(Nc1cnn(C23CC4CC(CC(C4)C2)C3)c1)c1cnn2c(C(F)(F)F)cc(-c3ccco3)nc12 | 76.4% | 70.3%
CCc1ccc(-c2ccc(SCC(=O)NCC3CCCO3)nn2)cc1 (stereo unspecified) | 52.9% | 62.2%
COc1ccc(-c2nc3ccccc3c(=O)[nH]2)cc1 | 73.8% | 77.5%
COc1ccccc1/C=C/C1(C(=O)NC2CCCC2)CC(=O)N1c1ccc(C)cc1 (stereo unspecified) | 90.2% | 88.8%
Cc1nc(N)nc(N)c1/C=C/C(C)(C)c1ccc(Cl)cc1 | 54.5% | 61.7%
CCC(=O)Nc1cccc(-c2ccc(N3CCCCC3)nn2)c1 | 85.5% | 84.5%
O=C(CCl)Nc1ccc(-c2ccccc2)cc1 | 99.3% | 99.7%
CC(C)Sc1cc(Cl)nc(NC(=O)Nc2ccccc2)n1 | 98.4% | 99.7%
